Five compounds from PubChem BioAssay can be followed below.

Inconclusive results are not listed. Active and inactive are the calls of the source.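 Rule for the calls, unless noted: active = binding below the plate cutoff, the plate median minus 3 SD, with a reading above zero; inconclusive = below the plate cutoff but reading exactly zero; inactive = the rest.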

A short description of test [1]: rapamycin-like changes in RPL19A-GFP expression – cell-based, S. cerevisiae, multiplex flow cytometry, primary screen (AID 1862; in the data active = percent of DMSO control GFP below about 86%;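 note: lower values mimic rapamycin by blocking the RPL19A rise seen in DMSO cells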). Conditions: S. cerevisiae RPL19A-GFP strain, flow cytometry fluorescence, 3 h; at 10 µM; stronger effect = lower value. In general terms: A flow cytometer gives signals particle by particle.
The nature of test [2]: TOR pathway GLN3 branch reporter MEP2-GFP changes – S. cerevisiae, multiplex flow cytometry, primary screen (AID 1867;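 active = GFP response, as percent of the DMSO control, above the screen-wide mean plus 3 SD, about 139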;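 note: median GFP channel fluorescence of barcode-gated MEP2-GFP cells measured by flow cytometry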). The note with it: S. cerevisiae MEP2-GFP strain, 3 h, at 10 µM, stronger effect = higher value, 100% means same as DMSO wells.
Test [3] can be described thus: TOR pathway RTG branch CIT2 reporter changes – S. cerevisiae, GFP fusion, multiplex flow cytometry, primary screen (AID 1870;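 active = percent response above a set limit, the screen-wide mean plus 3 SD, cut at about 130% in these data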;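 note: barcoded CIT2-GFP strain pooled with four other GFP strains with rapamycin as positive control; median GFP fluorescence per well over plate mean of DMSO wells so 100% = DMSO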). The note with it: S. cerevisiae CIT2-GFP expression, 3 h, at 10 µM, stronger effect = higher value.
The nature of test [4]: TOR pathway LAP4-GFP level changes – S. cerevisiae, multiplex flow cytometry, primary screen (AID 1873;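 active = GFP signal, as percent of the solvent control, above the screen mean plus 3 SD, about 149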). The note with it: S. cerevisiae LAP4-GFP expression, 3 h, at 10 µM, stronger effect = higher value.
A short description of test [5]: yeast AGP1-GFP level changes, GLN3 branch – cell-based, multiplex flow cytometry, S. cerevisiae, primary screen (AID 1887;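 active = GFP signal above the screen-wide mean plus 3 SD, that is over about 124.5% of the solvent control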;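 note: AGP1-GFP fusion strain of S. cerevisiae within a five-strain barcoded multiplex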). Conditions: 3 h, at 10 µM, stronger effect = higher value.
The nature of test [6]: reduced mouse 2C T cell binding to pMHC/ICAM-1 vesicles – MLPCN validation set, flow cytometry, LFA-1/ICAM-1 modulator project, pilot screen (AID 2523;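 active = response below a set limit, under 55% cells CD8-positive and vesicle-bound, and CD8 cells' 90th-percentile brightness under 279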;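 for vesicle binding response: mean PE anti-B7-1 fluorescence of CD8+ cells relative to row control; 100% = QL9-loaded vesicles with DMSO vehicle in the same plate row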). Conditions: 2C mouse CD8+ T cells, at 7 µM, stronger effect = lower value; double positive events: measured here: CD8+/vesicle+ event percentage.
Test [7] has as its target Integrin beta-1 (Homo sapiens) + Integrin alpha-4 (Homo sapiens) (UniProt P13612+P05556). Briefly: alpha4beta1 integrin LIBS antibody binding reduction – U937 cells, HUTS-21 mAb, flow cytometry, validation set, VLA-4 allosteric modulator project, pilot screen (AID 2674;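 active = inhibition above 50%, about 3 SD of the validation set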;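 note: antibody binding induced by the VLA-4 ligand LDV present at three times its Kd; 0% = LDV ligand with antibody and no compound and 100% = antibody without LDV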). Conditions: HUTS-21 LIBS mAb binding, at 6.7 µM, stronger effect = higher value, binding induced by LDV ligand.
Test [8] is described as follows: calorie-restriction mimetic ROS inhibitors, yeast – validation compound set, pilot screen (AID 2706;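 active = superoxide response below 65% of plate, a cut near 3 SD across the whole screen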;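 note: yeast exposed to compound for one week at 30 degrees C before staining; 100% = mean of all compound wells on the same plate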). Conditions: S. cerevisiae aging, superoxide DHE fluorescence; at 10 µM, stronger effect = lower value.
In test [9] the target is Beta-adrenergic receptor kinase 1 (Homo sapiens) (UniProt P25098). Briefly: GRK2 binders displacing RNA aptamer, biochemical, validation, human GRK2, bead flow cytometry (AID 488806;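 active = aptamer binding inhibition above 30%, about 3 SD of noise from non-fluorescent compounds; inactive = inhibition at or below 30%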). Conditions: bead-bound GRK2, FAM-aptamer displacement, at 10 µM, stronger effect = higher value.
Test [10] concerns the target AP-2 complex subunit beta (Homo sapiens) (UniProt P63010). Nature of the test: beta-arrestin/AP2 interaction blockers – biochemical, validation set, GST-AP2 beads, flow cytometry, pilot screen (AID 504541;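 active = inhibition above 54%, about 3 SD of non-fluorescent compounds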;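 note: AP2 carries R879A mutation and is captured from E. coli lysate; bead-bound FITC arrestin peptide fluorescence measuring arrestin peptide binding to AP2; 0% = DMSO wells and 100% = excess unlabeled arrestin peptide control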). The note with it: FITC arrestin peptide, at 10 µM, stronger effect = higher value, AP2 beta2 appendage fragment, R879A mutant.
Test [11] in a line: cytosolic pH regulators acting via V-ATPase – S. cerevisiae, pHLuorin, HTS validation (AID 504600; in the data active = response above about 15%;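 note: plate controls were DMSO for no effect and reference compound for full effect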). Conditions: V-ATPase proton transport, at 10 µM, stronger effect = higher value.
The subject of test [12] is anti-desmoglein-3 scFv antibody binding to human DSG3. Briefly: blockers of pathogenic pemphigus antibody–desmoglein-3 binding – biochemical, validation compound set, bead-based, flow cytometry, pilot screen (AID 588368).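 Note: signal is the median channel fluorescence of bead-bound GFP antibody.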 Conditions: Protein G beads, DSG3-Fc, scFv-GFP binding, at 10 µM, stronger effect = lower value.
Test [13] in a line: Nile Red efflux blockade in pump-expressing yeast – validation compound set, multiplex, phenotypic, pilot screen (AID 588506;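 active = efflux inhibition above 0.42, the validation set average plus 4 SD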;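 note: Nile Red retained in cells so higher fluorescence means more efflux inhibition; 0 = negative control wells and 1 = enniatin B 25 µM full block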). The note with it: S. cerevisiae pump-expressing triplex, Nile Red efflux flow cytometry; at 10 µM; stronger effect = higher value; the pumps come from Candida albicans.
Test [14] deals with ATP-binding cassette sub-family B member 6 (Homo sapiens) (UniProt Q9NP58). Nature of the test: blockers of ABCB6-driven porphyrin uptake – K562-ABCB6 cells, flow cytometry, validation set, pilot screen (AID 588550;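 active = inhibition above the screen-wide mean plus 3 SD, about 51%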;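 note: 0% = DMSO wells and 100% = benzethonium chloride 70 µM positive control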). The note with it: K562-ABCB6 porphyrin accumulation, 1 h, at 10 µM, stronger effect = higher value.
A short description of test [15]: AML differentiation inducers, ER-HoxA9 marrow cells – cell-based, GFP/MAC1 double positive, flow cytometry, validation set, primary screen (AID 588685;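 active = differentiation response of at least 50%, scaled between solvent and reference control, from cells with both markers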;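 note: compound exposure lasts four days before antibody staining and flow analysis; 0% = DMSO wells and 100% = 5 µM fulvestrant positive control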). The note with it: stronger effect = higher value, normalized: vehicle 0, fulvestrant 100.

Beta-adrenergic receptor kinase 1 (Homo sapiens), sequence (P25098 whole entry, looked up): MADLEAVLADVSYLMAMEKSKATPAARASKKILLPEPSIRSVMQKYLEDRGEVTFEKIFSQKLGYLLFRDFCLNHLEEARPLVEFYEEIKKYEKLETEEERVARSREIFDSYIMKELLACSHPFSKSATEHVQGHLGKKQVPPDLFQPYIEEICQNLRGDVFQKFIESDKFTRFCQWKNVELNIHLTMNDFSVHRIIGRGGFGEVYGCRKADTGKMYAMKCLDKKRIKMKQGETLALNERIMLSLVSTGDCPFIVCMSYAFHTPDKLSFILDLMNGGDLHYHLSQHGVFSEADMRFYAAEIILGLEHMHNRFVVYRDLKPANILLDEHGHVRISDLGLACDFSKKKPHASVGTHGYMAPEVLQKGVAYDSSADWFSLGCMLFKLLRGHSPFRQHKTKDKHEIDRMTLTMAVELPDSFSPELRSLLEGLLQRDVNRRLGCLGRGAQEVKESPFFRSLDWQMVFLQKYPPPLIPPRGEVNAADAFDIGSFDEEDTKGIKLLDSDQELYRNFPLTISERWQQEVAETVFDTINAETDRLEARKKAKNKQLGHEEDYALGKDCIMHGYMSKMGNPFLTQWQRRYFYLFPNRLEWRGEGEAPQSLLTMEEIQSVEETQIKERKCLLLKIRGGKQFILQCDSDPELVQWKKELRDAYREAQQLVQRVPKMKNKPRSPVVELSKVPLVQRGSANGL
AP-2 complex subunit beta (Homo sapiens), sequence (P63010 whole entry, looked up, the tested form may be a part, one chain of several): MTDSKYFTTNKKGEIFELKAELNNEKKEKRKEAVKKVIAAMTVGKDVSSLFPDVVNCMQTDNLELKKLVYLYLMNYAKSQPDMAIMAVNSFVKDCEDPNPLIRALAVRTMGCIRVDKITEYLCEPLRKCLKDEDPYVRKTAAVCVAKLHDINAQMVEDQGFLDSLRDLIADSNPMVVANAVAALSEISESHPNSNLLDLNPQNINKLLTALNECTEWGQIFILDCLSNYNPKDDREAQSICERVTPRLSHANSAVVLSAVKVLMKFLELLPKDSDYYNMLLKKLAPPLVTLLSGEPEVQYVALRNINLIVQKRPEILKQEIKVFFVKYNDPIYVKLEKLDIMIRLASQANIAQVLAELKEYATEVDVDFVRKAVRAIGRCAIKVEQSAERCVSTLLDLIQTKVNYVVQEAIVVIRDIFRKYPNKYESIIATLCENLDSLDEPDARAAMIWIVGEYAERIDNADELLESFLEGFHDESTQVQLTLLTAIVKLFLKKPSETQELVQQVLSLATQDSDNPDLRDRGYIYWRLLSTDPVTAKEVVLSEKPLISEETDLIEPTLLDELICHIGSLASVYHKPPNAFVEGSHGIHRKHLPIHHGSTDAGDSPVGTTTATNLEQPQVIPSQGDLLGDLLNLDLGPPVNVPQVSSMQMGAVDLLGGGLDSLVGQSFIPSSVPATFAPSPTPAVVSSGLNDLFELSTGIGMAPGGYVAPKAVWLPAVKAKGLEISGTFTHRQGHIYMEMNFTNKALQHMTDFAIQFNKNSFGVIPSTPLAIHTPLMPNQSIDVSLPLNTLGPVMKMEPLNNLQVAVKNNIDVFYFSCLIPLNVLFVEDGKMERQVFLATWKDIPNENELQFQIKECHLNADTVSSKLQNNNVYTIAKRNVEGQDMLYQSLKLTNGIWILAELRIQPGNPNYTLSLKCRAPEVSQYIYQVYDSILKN
Integrin beta-1 (Homo sapiens) + Integrin alpha-4 (Homo sapiens), sequence (P05556 whole entry, looked up): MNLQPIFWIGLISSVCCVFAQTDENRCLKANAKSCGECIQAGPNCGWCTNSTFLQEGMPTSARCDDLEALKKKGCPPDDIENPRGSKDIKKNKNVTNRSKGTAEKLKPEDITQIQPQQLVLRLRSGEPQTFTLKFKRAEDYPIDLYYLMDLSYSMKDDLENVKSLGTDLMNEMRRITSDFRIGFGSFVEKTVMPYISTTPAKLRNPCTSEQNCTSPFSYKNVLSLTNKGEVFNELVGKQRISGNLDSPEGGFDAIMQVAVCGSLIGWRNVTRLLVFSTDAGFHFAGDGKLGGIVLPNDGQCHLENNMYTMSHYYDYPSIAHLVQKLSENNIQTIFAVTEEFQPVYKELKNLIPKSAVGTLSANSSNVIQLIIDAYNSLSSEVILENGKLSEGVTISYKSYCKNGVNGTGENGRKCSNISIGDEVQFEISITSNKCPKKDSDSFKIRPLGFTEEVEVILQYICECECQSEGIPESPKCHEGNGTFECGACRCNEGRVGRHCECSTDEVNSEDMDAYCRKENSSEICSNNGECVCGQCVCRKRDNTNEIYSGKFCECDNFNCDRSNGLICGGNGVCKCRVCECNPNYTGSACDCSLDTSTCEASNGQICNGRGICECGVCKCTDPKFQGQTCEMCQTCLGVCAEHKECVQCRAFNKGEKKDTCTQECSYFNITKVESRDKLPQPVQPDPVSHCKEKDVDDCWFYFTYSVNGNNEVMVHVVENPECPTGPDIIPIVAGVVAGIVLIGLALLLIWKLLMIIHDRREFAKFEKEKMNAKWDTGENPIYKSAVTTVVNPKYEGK
Integrin beta-1 (Homo sapiens) + Integrin alpha-4 (Homo sapiens), sequence (P13612 whole entry, looked up): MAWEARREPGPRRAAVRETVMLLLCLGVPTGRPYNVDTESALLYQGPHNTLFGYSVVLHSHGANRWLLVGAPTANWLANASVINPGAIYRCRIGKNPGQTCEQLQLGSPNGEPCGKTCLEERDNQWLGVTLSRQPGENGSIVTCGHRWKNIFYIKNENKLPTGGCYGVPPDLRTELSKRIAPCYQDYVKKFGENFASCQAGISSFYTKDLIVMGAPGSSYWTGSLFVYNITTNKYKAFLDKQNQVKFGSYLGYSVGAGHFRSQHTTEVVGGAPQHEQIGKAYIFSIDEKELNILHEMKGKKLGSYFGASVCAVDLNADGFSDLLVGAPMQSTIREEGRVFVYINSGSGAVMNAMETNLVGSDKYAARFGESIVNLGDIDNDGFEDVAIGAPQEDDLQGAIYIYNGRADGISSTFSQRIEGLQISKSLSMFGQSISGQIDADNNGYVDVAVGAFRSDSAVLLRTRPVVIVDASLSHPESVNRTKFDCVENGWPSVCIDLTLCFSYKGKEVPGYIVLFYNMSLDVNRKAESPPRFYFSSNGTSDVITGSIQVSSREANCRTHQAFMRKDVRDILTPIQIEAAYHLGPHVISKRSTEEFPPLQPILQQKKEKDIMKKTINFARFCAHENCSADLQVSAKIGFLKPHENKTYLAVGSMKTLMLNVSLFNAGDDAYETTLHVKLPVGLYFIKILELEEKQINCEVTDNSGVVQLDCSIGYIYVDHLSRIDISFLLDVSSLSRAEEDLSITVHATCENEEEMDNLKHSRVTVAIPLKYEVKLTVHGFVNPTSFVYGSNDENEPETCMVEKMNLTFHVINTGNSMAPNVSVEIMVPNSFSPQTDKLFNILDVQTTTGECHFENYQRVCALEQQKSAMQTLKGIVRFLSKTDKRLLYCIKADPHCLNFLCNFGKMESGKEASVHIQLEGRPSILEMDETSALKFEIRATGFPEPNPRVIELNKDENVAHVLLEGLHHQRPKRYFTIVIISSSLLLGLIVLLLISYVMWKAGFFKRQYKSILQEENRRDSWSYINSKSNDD
ATP-binding cassette sub-family B member 6 (Homo sapiens), sequence (Q9NP58 whole entry, looked up): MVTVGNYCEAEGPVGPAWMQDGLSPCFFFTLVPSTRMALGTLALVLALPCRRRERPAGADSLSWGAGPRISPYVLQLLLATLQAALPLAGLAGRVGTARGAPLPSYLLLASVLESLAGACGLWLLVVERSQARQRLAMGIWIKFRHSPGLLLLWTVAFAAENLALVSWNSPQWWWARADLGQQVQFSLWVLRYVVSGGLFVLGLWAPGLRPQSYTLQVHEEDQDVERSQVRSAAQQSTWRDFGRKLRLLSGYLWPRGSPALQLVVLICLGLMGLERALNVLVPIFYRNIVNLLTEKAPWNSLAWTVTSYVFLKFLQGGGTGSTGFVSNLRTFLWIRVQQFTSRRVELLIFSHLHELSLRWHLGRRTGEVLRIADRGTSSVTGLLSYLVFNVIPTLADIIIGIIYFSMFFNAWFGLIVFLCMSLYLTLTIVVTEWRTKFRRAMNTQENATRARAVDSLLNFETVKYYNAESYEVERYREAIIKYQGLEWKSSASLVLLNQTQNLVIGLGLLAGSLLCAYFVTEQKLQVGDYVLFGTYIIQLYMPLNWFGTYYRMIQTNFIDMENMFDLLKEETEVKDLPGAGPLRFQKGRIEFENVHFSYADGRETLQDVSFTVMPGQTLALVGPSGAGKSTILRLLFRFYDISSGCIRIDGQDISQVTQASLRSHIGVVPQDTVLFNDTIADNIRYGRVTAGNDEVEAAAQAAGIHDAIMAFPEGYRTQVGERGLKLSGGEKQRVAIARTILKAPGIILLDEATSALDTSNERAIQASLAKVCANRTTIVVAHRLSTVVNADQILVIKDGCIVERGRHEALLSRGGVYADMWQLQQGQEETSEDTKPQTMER

As usually defined, the inhibition is the drop in the measured response relative to a control, in per cent. For `COc1ccc2[nH]c3c(c2c1)CCn1c-3nc2ccccc2c1=O`, the percent of DMSO control GFP in test [1] is 101% (inactive). The GFP response vs DMSO in test [2] was 105% (inactive); in test [4], 116% (inactive). The percent response of DMSO control in test [3] is 104% (inactive). Also, the GFP response, % of DMSO in test [5] was 101% (inactive). In [6], this compound returned a double positive events of 48.2%. The vesicle binding response in test [6] is 168% (inactive). The values for the inhibition in test [7], in test [10] and in test [14] were 2.56% (inactive), 10.7% (inactive) and 7% (inactive), respectively. The superoxide response (% of plate) in [8] is 95.3% (inactive). Moreover, the aptamer binding inhibition in [9] is -2% (inactive). In addition, the response in [11] is 11.4% (inactive). For the same compound, the binding (% of control) in test [12] is 97.2% (inactive). Further, the efflux inhibition (fraction of control) in [13] is -0.12 (inactive). Further, in test [15], the differentiation response was 0% (inactive).
Consider `CC(C)Cn1c(=S)[nH]c2cc(C(=O)O)ccc2c1=O`, for which the percent of DMSO control GFP in test [1] is 105% (inactive). Moreover, the GFP response vs DMSO in test [2] was 97.9% (inactive); in [4], 84.3% (inactive). Also, the percent response of DMSO control in [3] is 108% (inactive). In addition, in test [5], the GFP response, % of DMSO was 98.5% (inactive). The compound further registered a double positive events in test [6] of 61%. Besides, the vesicle binding response in [6] was 197% (inactive). The inhibition in test [7] was -1.17% (inactive); in test [10] it was -1.44% (inactive); in test [14] it was 2% (inactive). The superoxide response (% of plate) in test [8] is 106% (inactive). The aptamer binding inhibition in [9] is 4% (inactive). The response in [11] was -0.3% (inactive). The binding (% of control) in [12] is 96.7% (inactive). The efflux inhibition (fraction of control) in test [13] was -0.01 (inactive). Moreover, in [15], the differentiation response is -26% (inactive).
With `CC(=O)O[C@]1(C(C)=O)CC[C@H]2[C@@H]3C=C(Cl)C4=CC(=O)CC[C@]4(C)[C@H]3CC[C@@]21C`, the percent of DMSO control GFP in [1] was 99.3% (inactive). For the same compound, the figures for the GFP response vs DMSO in test [2] and in test [4] were 89.7% (inactive) and 84.3% (inactive), respectively. Besides, the percent response of DMSO control in [3] is 102% (inactive). Besides, the GFP response, % of DMSO in [5] is 97.2% (inactive). The compound further yielded a double positive events in [6] of 48.7%. The vesicle binding response in test [6] is 201% (inactive). Moreover, the inhibition in test [7] is -20.8% (inactive); in [10], -12.8% (inactive); in [14], 9% (inactive). In test [8], the superoxide response (% of plate) was 108% (inactive). The aptamer binding inhibition in test [9] is -1% (inactive). For the same compound, the response in test [11] is -0.6% (inactive). In [12], the binding (% of control) is 105% (inactive). Also, in test [13], the efflux inhibition (fraction of control) is -0.12 (inactive). Further, the differentiation response in test [15] is -9.89% (inactive).
`CC[C@]1(O)C[C@@H]2CN(CCc3c([nH]c4ccccc34)[C@@](C(=O)OC)(c3cc4c(cc3OC)N(C)[C@H]3[C@@](O)(C(=O)OC)[C@H](OC(C)=O)[C@]5(CC)C=CCN6CC[C@]43[C@@H]65)C2)C1`: the percent of DMSO control GFP in test [1] is 102% (inactive). Also, the GFP response vs DMSO in [2] is 101% (inactive); in [4], 92.3% (inactive). In test [3], the percent response of DMSO control is 101% (inactive). The GFP response, % of DMSO in [5] is 99% (inactive). The same compound registered a double positive events in test [6] of 55.4%. Moreover, in test [6], the vesicle binding response was 153% (inactive). Also, the inhibition in test [7] is 23.1% (inactive); in test [10] it was -7.9% (inactive); in [14], 8% (inactive). The superoxide response (% of plate) in [8] is 86.7% (inactive). Besides, in [9], the aptamer binding inhibition is -13% (inactive). Moreover, the response in [11] was 1.26% (inactive). Moreover, the binding (% of control) in test [12] was 111% (inactive). Moreover, the efflux inhibition (fraction of control) in test [13] was 0.59 (active). Also, the differentiation response in [15] is 3.03% (inactive).
As for `CC(=O)NC1C(OCCOc2ccc(Cl)cc2Cl)OC(COC(C)=O)C(OC(C)=O)C1OC(C)=O` (stereo not given), the percent of DMSO control GFP in test [1] was 103% (inactive). Besides, the GFP response vs DMSO was 102% (inactive) in test [2] and 91.3% (inactive) in [4]. Also, the percent response of DMSO control in test [3] is 108% (inactive). Moreover, the GFP response, % of DMSO in test [5] was 94.5% (inactive). For the same compound, in [6], the double positive events came to 55.1%. For the same compound, the vesicle binding response in [6] was 168% (inactive). Moreover, the inhibition was 16.6% (inactive) in test [7], 8.3% (inactive) in test [10] and 9% (inactive) in test [14]. The superoxide response (% of plate) in test [8] was 108% (inactive). Further, the aptamer binding inhibition in [9] was 3% (inactive). The response in test [11] was -6.83% (inactive). Besides, in [12], the binding (% of control) was 101% (inactive). In addition, the efflux inhibition (fraction of control) in test [13] was -0.2 (inactive). In test [15], the differentiation response was 20.8% (inactive).
